Screening results (PubChem BioAssay)
Most compounds without a hit are left out; they make up all but 12% or so of the library.
LASV entry inh – qHTS for Inhibitors of binding or entry into cells for Lassa Virus; hit rate 1.2% among 300,000; Lassa virus pseudotype entry inhibition, cell reporter; AID 540256, 2011; Potency, µM (top dose mostly 37.9 µM), most hits filed as inhibitors; calls by dose curve; tested in HEK293 cells; note: nearly all actives have a fitted effect of over 50% in size
CHX counter – Cycloheximide Counterscreen for Small Molecule Inhibitors of Shiga Toxin | cell reporter, cycloheximide protein synthesis inhibition counterscreen | max response, % | hit rate 12% among 300,000; in the data active = max response mostly above about 13%, no sharp cut-off; inactive = mostly below about 14%; note: read at 38.3 µM for the half of the compounds with a filed dose
Shiga toxin inh – A qHTS for Small Molecule Inhibitors of Shiga Toxin; AID 2315, 2010; inhibition, % at 38.7 µM; Vero cells, Shiga toxin protein synthesis inhibition reporter; hit rate 9.2% among 290,000; in the data active = inhibition mostly above about 28%, no sharp cut-off; inactive = mostly below about 43%
Marburg entry inh – qHTS for inhibitors of binding or entry into cells for Marburg Virus; Marburg virus pseudotyped entry inhibition, cell reporter; Potency, µM (highest dose often 37.8 µM), actives largely listed as inhibitors; hit rate 1.8% among 300,000; calls by dose curve; tested in HEK293 cells
Of the large screens only hits and unclear results are named; the others gave an inactive call.

Cc1ccccc1C(=O)c1cccn1CC(=O)NCCC1=CCCCC1	CHX counter 25
O=C(NCc1ccco1)c1ccc(-c2cccc(Cl)c2)o1	LASV entry inh inconclusive, CHX counter 52, Shiga toxin inh 71
CC(=O)c1ccc(OCc2ccccc2)c(C)c1O	CHX counter 29, Marburg entry inh inconclusive
O=C(NNC(=S)Nc1ccc(Cl)c(Cl)c1)c1ccccn1	CHX counter 37, Shiga toxin inh 87 (no result: LASV entry inh, Marburg entry inh)
O=C(COc1ccc(Cl)cc1Cl)NC(=O)N1CCCCC1	LASV entry inh inconclusive, CHX counter 45.5, Shiga toxin inh 67.2, Marburg entry inh inconclusive
Cn1cc(S(=O)(=O)N2CCCCC2)cc1C(=O)Nc1cccc(C#N)c1	none (no result: CHX counter, Shiga toxin inh, Marburg entry inh)
Cc1ccc(N(NC(=O)C(O)(c2ccccc2)c2ccccc2)C(=O)CCl)cc1	LASV entry inh inconclusive, Marburg entry inh 13µM
COc1nc(OC)nc(Oc2ccc([N+](=O)[O-])cc2Cl)n1	Marburg entry inh inconclusive
COc1ccc2cc(CCNC(=O)c3ccc4c(c3)OCO4)c(=O)[nH]c2c1	none (no result: LASV entry inh, Marburg entry inh)
COc1ccc(/C(N)=N/OC(=O)Cc2ccccc2OC)cc1	CHX counter 38.7, Shiga toxin inh 36.4
CC(C)(C)Sc1ccc2nc3c(n2c1)CCCC3	CHX counter 14.9
Cc1ccc(N/C=C2\CCCCC2=O)nc1	CHX counter 58, Shiga toxin inh 107 (no result: LASV entry inh)
O=C(C1CCN(S(=O)(=O)c2cccs2)CC1)N1CCCCC1	CHX counter 35.2, Shiga toxin inh 36.5 (no result: LASV entry inh, Marburg entry inh)
O=C(NC(=S)Nc1ccccc1F)C1CCCCC1	CHX counter 57 (no result: LASV entry inh, Marburg entry inh)
C/C(=N\NC(=O)c1cccc(F)c1)c1ccc(Br)s1	LASV entry inh inconclusive, CHX counter 39
CC(C)[C@@H]1CC[C@@H](C)C[C@@H]1P(=O)(c1ccccc1)c1ccccc1	none (no result: CHX counter, Shiga toxin inh)
CCOC(=O)Cc1c(C)c2c(O)cc(O)cc2oc1=O	none
COc1ccc(C(C#N)N2CCC(c3ccccc3)=N2)cc1OC (stereo not drawn)	CHX counter 17
COC(=O)c1ccccc1NC(=S)NC(NC(=O)c1ccco1)C(Cl)(Cl)Cl (stereo not drawn)	none
Cc1ccc(NC(=O)c2nnn(-c3cccc(C(F)(F)F)c3)c2N)cc1	none
COc1ccc(CN2CCN(CCC(C)C)C(CCO)C2)cc1Cn1cncn1 (stereo not drawn)	none (no result: LASV entry inh, Marburg entry inh)
CC(C)(CC(=O)O)CC(=O)N1CCN(c2cc(C(F)(F)F)nc3ccccc23)CC1	none (no result: LASV entry inh, Marburg entry inh)
Cc1ccc(S(=O)(=O)CC(=O)Nc2nc3ccccc3s2)cc1	Marburg entry inh inconclusive
CCOc1ccc(-c2cccc(NC(=O)COc3ccccc3)c2)nn1	CHX counter 26.6 (no result: LASV entry inh, Marburg entry inh)
O=C(Oc1ccc(-c2ccccc2)cc1)c1ccco1	none (no result: CHX counter, Shiga toxin inh)
COc1cccc(Nc2nc(N)nc(CCl)n2)c1	LASV entry inh inconclusive, CHX counter 57, Shiga toxin inh 146, Marburg entry inh inconclusive
COc1cc(Nc2ncc3c(C)nc(-c4cccc(C(F)(F)F)c4)n3n2)cc(OC)c1OC	LASV entry inh 10µM (no result: CHX counter, Shiga toxin inh, Marburg entry inh)
O=C(/C=C\c1ccc2c(c1)OCO2)NC1CC(=O)N(c2cccc(F)c2)C1 (stereo not drawn)	none (no result: CHX counter, Shiga toxin inh, Marburg entry inh)
O=c1oc2ccccc2cc1-c1csc(NN=C2CCCCC2)n1	LASV entry inh inconclusive, CHX counter 45, Shiga toxin inh 81
COc1ccc(-n2nc3c(c2NC(=O)CBr)CSC3)cc1	none
O=C(Nc1ccc(F)cc1)Nc1ccccc1N1CCCCC1	none (no result: LASV entry inh, Marburg entry inh)
COc1ccc(C(=O)Nc2ccc(NC(=O)c3ccco3)cc2)cc1	Marburg entry inh inconclusive
COc1ccc(OC)c(C(=O)c2coc3ccc(O)cc23)c1	LASV entry inh inconclusive, CHX counter 25, Shiga toxin inh 103
CCOC(=O)c1sc(NC(=S)NC(=O)c2ccco2)nc1C	CHX counter 42
Cc1cc(C)c(NC(=O)CN2CCN(c3ccccn3)CC2)c(C)c1	Marburg entry inh inconclusive
O=C(Nc1ccccc1N1CCCC1)c1ccc(Br)o1	LASV entry inh inconclusive, CHX counter 9.2
Cc1nn(-c2ccc3nncn3n2)c(C)c1CCC(=O)Nc1ccc(OC(F)(F)F)cc1	none (no result: CHX counter, Shiga toxin inh, Marburg entry inh)
Clc1ccc(CNc2ncnc3[nH]ncc23)c(Cl)c1	Marburg entry inh inconclusive (no result: CHX counter, Shiga toxin inh)
Cc1cc(NC(=O)CCn2c(=O)c3cccn3c3cccnc32)ccc1Br	none (no result: CHX counter, Shiga toxin inh, Marburg entry inh)
Cc1ccccc1/C=C1\OC(=O)c2ccccc21	CHX counter 20, Shiga toxin inh 40
O=C(NCc1ccc2c(c1)OCO2)c1nc(S(=O)(=O)Cc2ccccc2F)ncc1Cl	CHX counter 25.7 (no result: LASV entry inh, Marburg entry inh)
CC(C)N[C@@H](C)Cc1ccc(I)cc1	Marburg entry inh 16µM (no result: LASV entry inh, CHX counter, Shiga toxin inh)
CCCN1CCN(CCNC(=O)Nc2ccccc2OCC)CC1	none (no result: CHX counter, Shiga toxin inh)
